Source: PubChem BioAssay (EPA / NIEHS)
The source made the active and inactive calls. How the source made its calls: active means hit-call score of the fitted dose curve at least 0.9, where 1 is the maximum; inactive means score below 0.9.

Key:
Details in all cases: mRNA level, 48 h; actives raise or lower the signal
[1] = read-out: ATP-citrate lyase (ACLY), ACLY (gene 47); assay: LTEA_HepaRG_ACLY: Life Technologies and Expression Analysis (LTEA) Assay for ATP-citrate lyase (ACLY) using HepaRG (AID 2283466)
In short: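 HepaRG, 48 h exposure, 8-pt half-log dilutions (top 100 uM), 0.5% DMSO. Readout: ACLY mRNA, TaqMan qRT-PCR, housekeeping-normalized (ACTB/GAPDH/POLR2A). Bidirectional curve fit vs DMSO.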

[2] = read-out: Peroxisomal acyl-coenzyme A oxidase 1 (ACOX1) gene, ACOX1 (gene 51); assay: LTEA_HepaRG_ACOX1: Life Technologies and Expression Analysis (LTEA) Assay for Peroxisomal acyl-coenzyme A oxidase 1 (ACOX1) gene using HepaRG (AID 2283467)
In short: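 Measured by qRT-PCR against three housekeeping genes: ACOX1 transcript change in human HepaRG cells after 48 h dosing. Concentrations ran up to 100 uM in half-log steps. Curves were fitted bidirectionally relative to 0.5% DMSO.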

[3] = read-out: Alkaline Phosphatase, Placental (ALPP) gene, ALPP (gene 250); assay: LTEA_HepaRG_ALPP: Life Technologies and Expression Analysis (LTEA) Assay for Alkaline Phosphatase, Placental (ALPP) gene using HepaRG (AID 2283468);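 on AC50: differentiated human HepaRG liver cells in serum-free induction medium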
In short: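 qRT-PCR readout of ALPP mRNA (Fluidigm TaqMan), normalized to ACTB/GAPDH/POLR2A, after 48 h chemical exposure of HepaRG cells; 8-point half-log series, top 100 uM, 0.5% DMSO vehicle. Bidirectional curve fit versus DMSO baseline.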

[4] = read-out: Bcl-2 (BAD) gene, BAD (gene 572); assay: LTEA_HepaRG_BAD: Life Technologies and Expression Analysis (LTEA) Assay for Bcl-2 (BAD) gene using HepaRG (AID 2283469)
In short: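 BAD transcript change, measured by qRT-PCR against three housekeeping genes and fitted in both directions relative to 0.5% DMSO, after 48 h chemical treatment of human HepaRG liver cells at concentrations up to 100 uM.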

[5] = read-out: Bcl-2 (BAX) gene, BAX (gene 581); assay: LTEA_HepaRG_BAX: Life Technologies and Expression Analysis (LTEA) Assay for Bcl-2 (BAX) gene using HepaRG (AID 2283470)
In short: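 HepaRG (human liver), 48 h exposure, duplicate wells. 8-pt curve, half-log from 100 uM, 0.5% DMSO. BAX transcript by TaqMan qRT-PCR; ACTB/GAPDH/POLR2A normalization; gain or loss vs DMSO baseline.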

[6] = read-out: adenosine kinase (ADK) gene, ADK (gene 132); assay: LTEA_HepaRG_ADK: Life Technologies and Expression Analysis (LTEA) Assay for adenosine kinase (ADK) gene using HepaRG (AID 2283471)
In short: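 Differentiated HepaRG cells dosed 48 h in serum-free induction medium, 0.5% DMSO vehicle, eight half-log concentrations from 100 uM, in duplicate. ADK mRNA by TaqMan qRT-PCR normalised to ACTB, GAPDH, POLR2A; bidirectional fit versus DMSO.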

[7] = read-out: Alpha-fetoprotein (AFP) gene, AFP (gene 174); assay: LTEA_HepaRG_AFP: Life Technologies and Expression Analysis (LTEA) Assay for Alpha-fetoprotein (AFP) gene using HepaRG (AID 2283472)
In short: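 HepaRG, single lot; 48 h post-plating -> serum-free induction medium; cpd 8-pt, 100 uM top, half-log, 0.5% DMSO, duplicate, 48 h. RNA -> qRT-PCR AFP, norm ACTB/GAPDH/POLR2A. Bidirectional fit vs DMSO.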

BCL2L11 (gene 10018) = assay: LTEA_HepaRG_BCL2L11: Life Technologies and Expression Analysis (LTEA) Assay for Bcl-2 (BCL2L11) gene using HepaRG (AID 2283473)
In short: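 HepaRG, 48 h exposure, 8-pt half-log series from 100 uM in 0.5% DMSO, duplicates; qRT-PCR (Fluidigm TaqMan) for BCL2L11, housekeeping-normalized; bidirectional curve fit relative to DMSO baseline.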

[8] = read-out: Apolipoprotein A-V (APOA5) gene, APOA5 (gene 116519); assay: LTEA_HepaRG_APOA5: Life Technologies and Expression Analysis (LTEA) Assay for Apolipoprotein A-V (APOA5) gene using HepaRG (AID 2283474)
In short: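 HepaRG, 48 h chemical exposure in serum-free induction medium, 8-pt half-log series (top 100 uM), 0.5% DMSO vehicle, duplicates. Readout: APOA5 mRNA by qRT-PCR, housekeeping-normalized; bidirectional fit vs DMSO baseline.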

[9] = read-out: Apoptosis regulator Bcl-2 (Homo sapiens) (UniProt P10415); assay: LTEA_HepaRG_BCL2: Life Technologies and Expression Analysis (LTEA) Assay for Bcl-2 gene using HepaRG (AID 2283475)
In short: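 HepaRG, plated 48 h then switched to serum-free induction medium; dosed 48 h, 8 conc. (max 100 uM, half-log steps), duplicate, 0.5% DMSO. Lysis in RLT, RNA isolated, TaqMan qRT-PCR for BCL2; ACTB/GAPDH/POLR2A normalisation; bidirectional fit vs DMSO.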

[10] = read-out: Bcl-2 (BID) gene, BID (gene 637); assay: LTEA_HepaRG_BID: Life Technologies and Expression Analysis (LTEA) Assay for Bcl-2 (BID) gene using HepaRG (AID 2283476)
In short: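 Transcript levels of BID, measured by qRT-PCR and normalized to three housekeeping genes, were fitted bidirectionally against DMSO controls. Cells were HepaRG, dosed 48 h at up to 100 uM.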

Caspase-3 (Homo sapiens) = Caspase-3 (Homo sapiens) (UniProt P42574); assay: LTEA_HepaRG_CASP3: Life Technologies and Expression Analysis (LTEA) Assay for cysteine-aspartic acid protease (CASP3) using HepaRG (AID 2283477)
In short: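 HepaRG, 48 h exposure, 8 conc. (top 100 uM, half-log steps, duplicate), 0.5% DMSO vehicle; qRT-PCR of CASP3 transcript, housekeeping-normalised (ACTB/GAPDH/POLR2A); bidirectional curve fit vs DMSO baseline.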

[11] = read-out: Cytochrome P450 (CYP24A1), CYP24A1 (gene 1591); assay: LTEA_HepaRG_CYP24A1: Life Technologies and Expression Analysis (LTEA) Assay for Cytochrome P450 (CYP24A1) using HepaRG (AID 2283478)
In short: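 qRT-PCR read-out: CYP24A1 transcript levels normalized to three housekeeping genes, bidirectional curve fits against 0.5% DMSO baseline. Human HepaRG cells treated 48 h with chemicals at eight concentrations from 100 uM in half-log steps.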

[12] = read-out: Cytochrome P450 (CYP1A2), CYP1A2 (gene 1544); assay: LTEA_HepaRG_CYP1A2: Life Technologies and Expression Analysis (LTEA) Assay for Cytochrome P450 (CYP1A2) using HepaRG (AID 2283479)
In short: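 HepaRG, 48 h exposure, top 100 uM, half-log 8-pt, 0.5% DMSO vehicle, duplicates. Readout: TaqMan qRT-PCR of CYP1A2 mRNA, housekeeping-normalized (ACTB/GAPDH/POLR2A). Gain/loss fit relative to DMSO baseline.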

[13] = read-out: cysteine-aspartic acid protease (CASP8), CASP8 (gene 841); assay: LTEA_HepaRG_CASP8: Life Technologies and Expression Analysis (LTEA) Assay for cysteine-aspartic acid protease (CASP8) using HepaRG (AID 2283480)
In short: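 HepaRG, 48 h exposure, duplicate wells; 8 conc, half-log from 100 uM, 0.5% DMSO. Serum-free induction medium. CASP8 mRNA by TaqMan qRT-PCR, norm. ACTB/GAPDH/POLR2A; gain/loss fitted vs DMSO.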

[14] = read-out: Cytochrome P450 (CYP2B6), CYP2B6 (gene 1555); assay: LTEA_HepaRG_CYP2B6: Life Technologies and Expression Analysis (LTEA) Assay for Cytochrome P450 (CYP2B6) using HepaRG (AID 2283481)
In short: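 Read-out is CYP2B6 mRNA by TaqMan qRT-PCR, normalized to three housekeeping genes and fitted bidirectionally against 0.5% DMSO baseline. Human HepaRG cells received test chemicals for 48 h, top concentration 100 uM, half-log dilutions.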

[15] = read-out: Cytochrome P450 2C19 (Homo sapiens) (UniProt P33261); assay: LTEA_HepaRG_CYP2C19: Life Technologies and Expression Analysis (LTEA) Assay for CYP2C19 using HepaRG (AID 2283482)
In short: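 HepaRG, 48 h chemical exposure, 8-pt half-log series from 100 uM in 0.5% DMSO, duplicates. Readout: CYP2C19 mRNA by TaqMan qRT-PCR, housekeeping-normalized. Bidirectional fit vs DMSO baseline; phenobarbital 1mM as induction control.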

CYP2C8 (gene 1558) = assay: LTEA_HepaRG_CYP2C8: Life Technologies and Expression Analysis (LTEA) Assay for CYP2C8 using HepaRG (AID 2283483)
In short: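 CYP2C8 mRNA induction or loss, by qRT-PCR normalized to ACTB/GAPDH/POLR2A, is read in HepaRG cells after 48 h treatment. Concentrations run from 100 uM down in half-log dilutions, with 0.5% DMSO as vehicle and baseline.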

CYP2C9 (gene 1559) = assay: LTEA_HepaRG_CYP2C9: Life Technologies and Expression Analysis (LTEA) Assay for CYP2C9 using HepaRG (AID 2283484)
In short: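 Cells plated 48 h, switched to serum-free induction medium, then treated in duplicate for 48 h at eight concentrations (max 100 uM, 0.5% DMSO). RNA then analysed by qRT-PCR for CYP2C9; curves fitted in both directions relative to DMSO.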

CYP2E1 (gene 1571) = assay: LTEA_HepaRG_CYP2E1: Life Technologies and Expression Analysis (LTEA) Assay for CYP2E1 using HepaRG (AID 2283485)
In short: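 Human liver line HepaRG, plated 48 h, then serum-free induction medium + chemical x 48 h; 8-pt CRC from 100 uM, half-log, 0.5% DMSO, n=2. Readout: CYP2E1 mRNA qRT-PCR vs ACTB/GAPDH/POLR2A; bidirectional fit vs DMSO.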

Measured: AC50

Sequence of Apoptosis regulator Bcl-2 (Homo sapiens) (P10415 whole entry, looked up): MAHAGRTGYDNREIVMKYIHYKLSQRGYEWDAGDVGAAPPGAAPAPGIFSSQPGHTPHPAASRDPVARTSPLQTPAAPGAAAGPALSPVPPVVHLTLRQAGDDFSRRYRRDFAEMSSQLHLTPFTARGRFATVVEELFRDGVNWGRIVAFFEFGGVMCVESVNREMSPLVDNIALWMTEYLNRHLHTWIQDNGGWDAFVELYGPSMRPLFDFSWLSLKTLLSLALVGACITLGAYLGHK
Sequence of Caspase-3 (Homo sapiens) (P42574 whole entry, looked up): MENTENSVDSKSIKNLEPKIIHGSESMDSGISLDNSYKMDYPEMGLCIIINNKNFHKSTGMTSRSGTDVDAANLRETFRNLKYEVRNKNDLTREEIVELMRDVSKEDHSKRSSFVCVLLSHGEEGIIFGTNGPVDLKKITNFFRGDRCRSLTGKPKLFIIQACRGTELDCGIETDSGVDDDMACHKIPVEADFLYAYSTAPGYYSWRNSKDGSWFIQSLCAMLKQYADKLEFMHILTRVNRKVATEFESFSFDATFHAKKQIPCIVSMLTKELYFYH
Sequence of Cytochrome P450 2C19 (Homo sapiens) (P33261 whole entry, looked up): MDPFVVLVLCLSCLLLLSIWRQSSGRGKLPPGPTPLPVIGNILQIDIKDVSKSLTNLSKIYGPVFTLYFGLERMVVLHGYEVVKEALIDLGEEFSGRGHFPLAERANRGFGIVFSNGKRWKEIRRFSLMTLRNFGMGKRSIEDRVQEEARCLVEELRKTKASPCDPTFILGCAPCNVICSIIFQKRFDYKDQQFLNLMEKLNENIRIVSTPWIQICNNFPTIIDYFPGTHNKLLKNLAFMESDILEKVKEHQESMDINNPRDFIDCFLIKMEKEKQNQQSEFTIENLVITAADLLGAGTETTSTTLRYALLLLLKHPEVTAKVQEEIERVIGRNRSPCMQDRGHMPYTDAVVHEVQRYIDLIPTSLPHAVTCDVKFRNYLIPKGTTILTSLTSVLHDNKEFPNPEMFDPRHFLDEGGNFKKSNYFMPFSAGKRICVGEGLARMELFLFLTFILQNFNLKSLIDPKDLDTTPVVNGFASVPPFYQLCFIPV

CCCCCCCCCCCO
inactive: all assays above

O=C1c2ccccc2C(=O)N1CCc1noc(-c2ccc(CN3CCCCCC3)s2)n1
active: [12] 6.97 µM | [14] 27.9 µM
inactive: all other assays above

CN(C[C@@H](CC[N+]12CCC(C3CCCCC3)(CC1)CC2)c1ccc(Cl)c(Cl)c1)C(=O)c1cc(C(F)(F)F)cc(C(F)(F)F)c1
active: [2] 63.5 µM | [7] 23.2 µM | [8] 8.93 µM | [12] 11.5 µM | [14] 18 µM | [15] 29.9 µM | CYP2C8 (gene 1558) 25.4 µM | CYP2C9 (gene 1559) 12.9 µM | CYP2E1 (gene 1571) 13.7 µM
not listed: [3]
inactive: all other assays above

O=c1[nH]sc2ccccc12
active: [12] 80.3 µM
inactive: all other assays above

c1ccc(C[n+]2cccc3ccccc32)cc1
active: [2] 22.8 µM | [3] 13 µM | [5] 69.4 µM | [7] 35 µM | BCL2L11 (gene 10018) 32.4 µM | [8] 31.4 µM | [9] 35.1 µM | [14] 50 µM | [15] 50 µM | CYP2C8 (gene 1558) 30 µM | CYP2C9 (gene 1559) 31 µM | CYP2E1 (gene 1571) 24.6 µM
inactive: [1] | [4] | [6] | [10] | Caspase-3 (Homo sapiens) | [11] | [12] | [13]

c1ccc2ccccc2c1
active: [14] 12.1 µM
not listed: [3]
inactive: all other assays above

CCN(Cc1cccc(S(=O)(=O)O)c1)c1ccc(C(=C2C=CC(=[N+](CC)Cc3cccc(S(=O)(=O)O)c3)C=C2)c2ccccc2S(=O)(=O)[O-])cc1
not listed: [3]
inactive: all other assays above

CC(C)(C)c1cc(/C=C2\SC(N)=NC2=O)cc(C(C)(C)C)c1O
active: [1] 82 µM | [2] 26.1 µM | [6] 23.5 µM | BCL2L11 (gene 10018) 96.8 µM | [9] 21.1 µM | [10] 15.8 µM | Caspase-3 (Homo sapiens) 15.8 µM | [13] 27.8 µM | [14] 93.7 µM | [15] 26.3 µM | CYP2C9 (gene 1559) 12.2 µM | CYP2E1 (gene 1571) 83.2 µM
inactive: [3] | [4] | [5] | [7] | [8] | [11] | [12] | CYP2C8 (gene 1558)

Cc1ccc(C(C)C)cc1
not listed: [3]
inactive: all other assays above

OC12N=C(c3ccccc3)SC1Cc1cc(Cl)ccc12 (stereo not given)
active: [1] 0.377 µM | [2] 21.1 µM | [7] 36.4 µM | BCL2L11 (gene 10018) 2.86 µM | [8] 25.2 µM | [9] 20.3 µM | [12] 1.25 µM | [14] 11.6 µM | [15] 80.4 µM | CYP2C8 (gene 1558) 39.6 µM | CYP2C9 (gene 1559) 37.7 µM | CYP2E1 (gene 1571) 16 µM
inactive: [4] | [5] | [6] | [10] | Caspase-3 (Homo sapiens) | [11] | [13]

O=C=NCCCCCCN=C=O
inactive: all assays above

CCCCCCCCCCCCO
inactive: all assays above
